Reference: the supplement of paper PMC3334620
The full ranking holds about 33,000 sequences; the median of “E-score (-0.5 to 0.5)” is about -0.0014, and the highest 2% start at about 0.25. This excerpt belongs to a sample that is enriched for the highest values.

Target: T1, Cad1 (UniProt P24813)
T1 sequence: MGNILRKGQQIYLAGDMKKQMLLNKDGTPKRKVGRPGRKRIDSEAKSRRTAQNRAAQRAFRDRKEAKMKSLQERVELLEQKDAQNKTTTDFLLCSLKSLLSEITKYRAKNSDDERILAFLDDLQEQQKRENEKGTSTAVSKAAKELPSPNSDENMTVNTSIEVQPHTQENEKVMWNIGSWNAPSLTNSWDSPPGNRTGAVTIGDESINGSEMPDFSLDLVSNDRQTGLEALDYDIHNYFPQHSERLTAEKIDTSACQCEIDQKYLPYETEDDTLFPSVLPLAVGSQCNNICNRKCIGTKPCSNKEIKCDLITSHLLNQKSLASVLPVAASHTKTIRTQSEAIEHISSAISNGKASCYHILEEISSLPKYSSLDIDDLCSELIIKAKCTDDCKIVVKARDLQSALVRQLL
Assay: PBM E-score (8-mer binding enrichment) (E-score (-0.5 to 0.5)); higher = stronger / more preferred TF binding
Settings: protein concentration: 100 nM; construct: GST-full length
Protocol: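 Universal 'all 10-mer' protein binding microarrays (Agilent AMADID 015681) probed with GST-tagged S. cerevisiae TFs (full-length or DBD) made by in vitro transcription/translation (PURExpress), about 100-200 nM. Bound TF was detected with fluorescent anti-GST. Each ungapped 8-mer (which stands for itself and its reverse complement) is scored by the PBM enrichment score (E-score), a modified Wilcoxon-Mann-Whitney statistic from -0.5 to +0.5, computed with the Universal PBM Analysis Suite. Scale: above 0.35 generally sequence-specific binding.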

Row | Sequence | PBM E-score
1 | TAGGTCGA | 0.131
2 | AACCCGTG | -0.317
3 | CCGAAGCG | -0.22
4 | CCACCATA | -0.0653
5 | AATTTAAT | 0.252
6 | CAGGTTAC | -0.0155
7 | TAAAAATA | 0.277
8 | GGAAGACA | -0.0527
9 | CAACCGAC | 0.252
10 | CCATGCAG | -0.0439
11 | CTGTTGGC | -0.202
12 | AATCGATA | 0.288
13 | TAATTATA | 0.306
14 | CGAACTGA | -0.17
15 | AGTTCATG | 0.265
16 | ATCGATTC | 0.0832
17 | CATTATAA | 0.104
18 | ATTAATGC | 0.167
19 | AAATTAAT | 0.288
20 | AATAATAT | 0.208
21 | GGTAATCA | 0.203
22 | AGCGCTTA | 0.336
23 | GAATATAA | 0.0963
24 | AGACTTCG | -0.0445
25 | AAATATAT | 0.305

Row | Sequence | PBM E-score
26 | CAGAGCAA | -0.0906
27 | ATTTATTA | 0.186
28 | ACACGAAT | 0.0874
29 | CCATAGTC | -0.0534
30 | TAGTATCA | 0.265
31 | AATTTATA | 0.241
32 | ATGGTCCC | -0.189
33 | CACGCTCA | 0.261
34 | AAGAATGC | 0.0333
35 | CATGCATG | 0.252
36 | TATTAAAA | 0.194
37 | ATCAGAGA | -0.0164
38 | CTAACGGC | 0.00942
39 | CTACTACA | 0.196
40 | ATCTTTCC | 0.0734
41 | ATTACGTG | 0.163
42 | ATGTTTCC | -0.00726
43 | ATCATTGG | -0.0561
44 | CCCCGCCC | 0.114
45 | CACTAATC | 0.262
46 | GGAGCGCC | -0.252
47 | CCGGTCTC | -0.161
48 | CTAATCAG | 0.227
49 | CTTATATC | 0.0947
50 | ATTTTTCC | 0.0266

Row | Sequence | PBM E-score
51 | ACAAACAC | 0.262
52 | ACCCGCGA | 0.0834
53 | ACCGTCAC | -0.176
54 | ATAATGAA | 0.166
55 | ATTTATAC | 0.226
56 | GCGGCCGC | 0.175
57 | AGTACTTA | -0.0184
58 | AATAAGAA | 0.252
59 | GGCTCATA | 0.0877
60 | CGGCTAAA | -0.0162
61 | ACGGTGAC | -0.102
62 | CTTGCTAA | -0.13
63 | ACGCACCC | -0.147
64 | GACTAAGA | 0.0179
65 | AGTACGAA | 0.22
66 | CCTTATAG | -0.219
67 | ATTAGATA | 0.211
68 | CTACGGCC | -0.0892
69 | GCCCATAC | -0.1
70 | ACTATTTG | 0.101
71 | ATCCGGAA | 0.22
72 | AACAATAA | 0.211
73 | CAATATAG | 0.101
74 | ACAGAAAA | 0.281
75 | AATTAATT | 0.285

Row | Sequence | PBM E-score
76 | GCAGCTGA | 0.0932
77 | CAGATGCC | -0.141
78 | AATTACAT | 0.354
79 | ACATCATA | 0.105
80 | ACGTTTGA | 0.0358
81 | GCCCTCCC | -0.19
82 | GTATATAC | -0.0771
83 | ATTACAAT | 0.104
84 | AGTCAGGC | 0.294
85 | AAGCGCGC | 0.276
86 | ACGGCCCT | -0.0728
87 | GATTAAAC | 0.0432
88 | CCAGCGTA | -0.0528
89 | AGATCCCG | 0.281
90 | ACTAGAAT | 0.0557
91 | GTGCCGAA | -0.0386
92 | ATACACCA | 0.12
93 | CCGCGAGA | -0.102
94 | AACACAGC | 0.281
95 | ACCTAATC | 0.259
96 | CATTCGGC | -0.0238
97 | ATATTATG | 0.268
98 | ACTCCGTA | -0.228
99 | ACTTAGTC | -0.016
100 | ACGCTCCA | 0.0354

Row | Sequence | PBM E-score
101 | TCCGGAAA | 0.252
102 | AAAAGAAG | 0.0683
103 | CATCTCCA | 0.09
104 | AGCTGAAT | -0.00032
105 | GCTCGCTA | -0.0118
106 | GCTTTGAA | 0.108
107 | CATTACAC | 0.0518
108 | CCAGGAAG | -0.131
109 | GCTGGGCC | -0.297
110 | GATCGCGA | 0.132
111 | TAATATTA | 0.424
112 | GGATTACA | 0.0354
113 | AACCTTGA | 0.0727
114 | GGGCAACA | -0.0207
115 | GACTAATC | 0.362
116 | AACGCGCA | 0.189
117 | GCGCTTAA | 0.106
118 | ATTAGTGG | 0.163
119 | GATTACTA | 0.392
120 | ATACCATA | 0.27
121 | ACATCCCG | 0.147
122 | ATTTATAA | 0.341
123 | CAACTAGG | 0.079
124 | AATGCGCT | 0.0389
125 | AATCTGCG | 0.00478

Row | Sequence | PBM E-score
126 | ATAATCCA | 0.252
127 | AAGTCGAT | 0.0428
128 | AGTGTTAA | 0.255
129 | ATAGTTCA | 0.0339
130 | CCTGACAA | -0.0066
131 | AGTCGACG | 0.296
132 | CTTGCGAA | 0.184
133 | AGATTAAT | 0.16
134 | AGCGATCG | 0.216
135 | ATTTGTCC | 0.253
136 | CTATTAAC | 0.141
137 | GCAATACC | -0.0457
138 | ATTCGGGG | 0.0825
139 | GTTTATGA | 0.142
140 | CACGATGC | -0.0719
141 | GTATTTAA | 0.0263
142 | GTTTGCAA | 0.0869
143 | ACAGCTAT | -0.0503
144 | ACTAACAC | 0.184
145 | ATCCGGGG | -0.0124
146 | GTTTGTTA | 0.202
147 | ACTTATAT | 0.202
148 | AAGCCATC | 0.0891
149 | CCCTCCCG | -0.226
150 | ACCTGATG | -0.134

Row | Sequence | PBM E-score
151 | AATATCGA | 0.242
152 | GTAAGCGA | 0.281
153 | AATATGTG | 0.251
154 | AACGGAAA | 0.219
155 | ATATTATA | 0.164
156 | GTTAATAA | 0.249
157 | CCGCGCTC | 0.097
158 | ATAAGGGG | -0.0559
159 | CGCAGCAC | 0.0114
160 | CATATTTC | 0.0121
161 | AACGGAAT | 0.269
162 | CTGTGACA | 0.209
163 | CCGCGCCG | 0.174
164 | CGTAAACA | 0.256
165 | AGCACTAC | -0.0732
166 | AATATGTA | 0.206
167 | ACGGGATC | -0.0506
168 | TATACCAA | 0.0311
169 | TGTGACAA | 0.0395
170 | CACTAGAC | -0.0989
171 | CACCGAAA | 0.12
172 | ACATACGA | 0.117
173 | AGCGCTAT | 0.278
174 | ATTGCTTA | 0.176
175 | CGCGCTTA | 0.262

Row | Sequence | PBM E-score
176 | ATTTTCCC | 0.00868
177 | CTATCTTA | 0.0111
178 | CACTTCGG | -0.0116
179 | TCACAGGA | -0.0436
180 | GACACTGC | -0.0407
181 | ATGCGACC | 0.0488
182 | CGACCGAG | -0.0641
183 | CGTTGAAG | -0.178
184 | AATCGCAT | 0.0873
185 | GGGGTTCA | -0.191
186 | CTTCTGAA | 0.0469
187 | CAATATTC | 0.0508
188 | TGCTCCAA | 0.0768
189 | CTTTGAAA | 0.116
190 | AATATTTA | 0.213
191 | CTATTACC | -0.0596
192 | AACTTGAG | -0.154
193 | AACGAAAC | 0.187
194 | ACCGTCTC | 0.138
195 | CTGCTCAC | -0.0643
196 | ATTATTCG | 0.195
197 | GATTTCAA | 0.013
198 | ATAGCTAG | -0.106
199 | CGAATACC | -0.104
200 | AAATTAAG | 0.0523

Row | Sequence | PBM E-score
201 | AGCTATTA | 0.0722
202 | ATGTTTTA | 0.0134
203 | GTTTATTA | 0.293
204 | GTATCTGA | 0.0184
205 | CTCATGGC | -0.0384
206 | TACGGATA | 0.116
207 | AACGGATC | 0.217
208 | ATAATTTA | 0.236
209 | AGCGTAAA | 0.0495
210 | AACCGGTA | -0.0764
211 | AGTACGCC | -0.293
212 | TAACTTAA | 0.259
213 | CTAATCTA | 0.0215
214 | AAATATGT | 0.277
215 | AACCGCGT | 0.122
216 | TAATGATA | 0.251
217 | AACCAGAC | -0.0829
218 | GTCGAAGA | -0.0249
219 | CGGGGAAA | 0.0522
220 | GCACCTCA | 0.0626
221 | GAACCTGC | -0.018
